# Results reported in PubChem BioAssay.
# “And” between values parts separate entries of the source, which are not always exact repeats. Identical values can stand only once. The source made the active and inactive calls.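 Rule for the calls, unless noted: active = compound raises GLP1 secretion from the human gut endocrine cells, with no numeric limit stated; inactive = the rest.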
# What was measured:
# [1] = hESC survival regulators, cell-based (AID 493140; call rule not given here;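 note: cells exposed to compounds for four days before counting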); details: human embryonic stem cell survival screen; stronger effect = higher value
# [2] = liver-stage malaria parasite growth inhibition, primary screen, cell-based, HepG2, luciferase luminescence, HepG2 viability (AID 624349; in the data active = parasite load remaining mostly below about 12%, no sharp cut-off; inactive = mostly above about 10%;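 note: 100% = mean of DMSO negative control wells on the same plate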); details: P. berghei liver stage in HepG2, luciferase luminescence, concentration not given here; parasite load remaining: stronger effect = lower value; viability: measured here: HepG2 viability without parasites
# [3] = stimulators of nuclear beta-catenin in C2C12, primary screen, imaging, WNT3A-conditioned medium, mouse C2C12, NPC library (AID 1117326; in the data active = nuclear beta-catenin stimulation mostly above about 4.2%, no sharp cut-off; inactive = mostly below about 10%); details: stronger effect = higher value
# [4] = stimulators of insulin release from INS-1E, primary screen, cell-based, 5 mM glucose, NPC library (AID 1117329;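 active = compound raises insulin release from rat beta cells at 5 mM glucose, no numeric limit stated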); details: rat INS-1E insulin secretion, at 10 µM, stronger effect = higher value
# [5] = growth inhibition of GSK3B-pretreated HCT116 cells – cell-based, CellTiter-Glo, 0.2 to 20 µM (AID 1117336;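 active = compounds lowering colon cancer cell viability after pretreatment blocking the GSK3B kinase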); details: HCT116 viability after GSK3B inhibitor, at 20 µM, stronger effect = higher value
# [6] = inhibition of endothelial tube formation, primary screen, imaging, VEGF stimulated, CD31 staining, tube area, NPC library (AID 1117340;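 active = compound that reduces growth-factor-driven endothelial tube area in a mixed cell culture, no cutoff stated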); details: VEGF-stimulated ADSC/ECFC co-culture, at 10 µM, stronger effect = higher value
# [7] = glucagon-like peptide 1 release enhancers, primary assay, NCI-H716 cell line, NPC library (AID 1117341); details: NCI-H716 cells, at 10 µM, stronger effect = higher value
# [8] = HCT116 colon cancer cell growth inhibition, primary screen, CellTiter-Glo luminescence, NPC library (AID 1117342;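 active = compounds that lower survival of HCT116 colon cancer cells in the luminescence readout, no numeric limit stated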); details: at 20 µM (top of the series)
# [9] = CellTiter-Glo luminescent readout of SW480 viability loss, NPC library primary (AID 1117343;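 active = compounds that lower viability of the colon cancer cells in the luminescence readout, with no numeric limit stated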); details: CellTiter-Glo luminescence; at 20 µM (top of the series)
# [10] = decreased DLD-1 cellular survival, CellTiter-Glo luminescent readout, NPC compound collection, primary HTS (AID 1117346;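 active = compounds that lower survival of DLD-1 colon cancer cells in the luminescence readout, no cutoff given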); details: DLD-1 viability, CellTiter-Glo luminescence; at 20 µM (top of the series)
# [11] = sensitizers of A549 cells to miR-34 induction, primary screen, imaging, A549 dox-inducible miR-34, nuclei and caspase counts (AID 1347080;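 active = compounds whose cell count with miR-34 switched on is under 0.7 times the count with it off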); details: A549 miR-34 inducible, Hoechst nuclei count, 48 h
# [12] = survival rescue of mitochondrial mutant cells in low glucose, primary screen, MELAS cybrids, Rieske KO mouse fibroblasts, CellTiter-Glo (AID 1508586;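 active = mean z-score across replicates of 1.96 or higher in either the MELAS or the Rieske mutant cell line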;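 note: z relative to plate mean and SD of compound and empty wells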)
# [13] = target: NAD(+) hydrolase SARM1 (Homo sapiens) (UniProt Q6SZW1); assay: SARM1 TIR NADase inhibitors, cell lysate, NAD-Glo luminescence (AID 1508614;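 active = compound whose remaining NAD level is above about 45 nM, limit read from the data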;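 note: higher remaining NAD means stronger inhibition of SARM1 NADase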); details: SAM-TIR HEK293T lysate NADase, at 1 µM, stronger effect = higher value
# [14] = viability rescue of complex I mutant cybrids, primary screen, cell-based, galactose medium, ATP luminescence (AID 1645843;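 active = z-score of at least 1.8 in each of two replicates, scored against plate mean and spread of sample wells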;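 note: positive z means more ATP and so rescue of galactose-driven cybrid death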); details: complex I mutant cybrid cells, 72 h, stronger effect = higher value
# [15] = target: Mitogen-activated protein kinase 7 (Homo sapiens) (UniProt Q13164); assay: ERK5 transactivation activators in reporter cells, primary screen, cell-based, HTS (AID 1508626;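 active = luciferase signal above three times the same-plate solvent-only control wells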;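 note: luciferase driven by Gal4-ERK5 fusion binding five Gal4 sites before minimal TATA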); details: HeLa Gal4-ERK5 transactivation, 18 h, at 5 µM, stronger effect = higher value
# [16] = measured here: relative caspase fold change +Dox/-Dox
# [17] = measured here: total cells with miR-34 induction, stronger effect = lower value
# [18] = measured here: total cells without miR-34 induction
# [19] = MELAS cybrid survival, CellTiter-Glo 48 h, stronger effect = higher value
# [20] = Rieske KO mouse fibroblast survival, CellTiter-Glo 72 h
# Sequence of NAD(+) hydrolase SARM1 (Homo sapiens) (Q6SZW1 whole entry, looked up): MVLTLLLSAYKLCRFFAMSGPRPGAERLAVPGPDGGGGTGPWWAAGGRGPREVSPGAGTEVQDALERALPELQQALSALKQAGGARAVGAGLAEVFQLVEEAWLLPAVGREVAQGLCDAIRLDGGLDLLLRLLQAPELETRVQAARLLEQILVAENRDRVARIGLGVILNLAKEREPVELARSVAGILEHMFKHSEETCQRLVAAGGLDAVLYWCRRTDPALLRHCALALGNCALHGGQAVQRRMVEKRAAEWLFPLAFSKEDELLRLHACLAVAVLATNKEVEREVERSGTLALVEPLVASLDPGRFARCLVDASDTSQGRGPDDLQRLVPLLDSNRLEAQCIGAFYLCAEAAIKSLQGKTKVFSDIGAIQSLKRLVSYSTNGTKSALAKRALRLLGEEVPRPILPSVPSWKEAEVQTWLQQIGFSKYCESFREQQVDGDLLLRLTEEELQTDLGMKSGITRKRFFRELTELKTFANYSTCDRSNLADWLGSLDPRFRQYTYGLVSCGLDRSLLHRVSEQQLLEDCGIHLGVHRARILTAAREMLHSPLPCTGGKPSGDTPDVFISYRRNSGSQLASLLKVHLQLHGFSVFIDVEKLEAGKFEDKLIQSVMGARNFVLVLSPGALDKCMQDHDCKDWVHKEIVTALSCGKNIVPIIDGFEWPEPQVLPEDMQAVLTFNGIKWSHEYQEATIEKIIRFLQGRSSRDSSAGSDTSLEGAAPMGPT
# Sequence of Mitogen-activated protein kinase 7 (Homo sapiens) (Q13164 whole entry, looked up, the tested form may be a part): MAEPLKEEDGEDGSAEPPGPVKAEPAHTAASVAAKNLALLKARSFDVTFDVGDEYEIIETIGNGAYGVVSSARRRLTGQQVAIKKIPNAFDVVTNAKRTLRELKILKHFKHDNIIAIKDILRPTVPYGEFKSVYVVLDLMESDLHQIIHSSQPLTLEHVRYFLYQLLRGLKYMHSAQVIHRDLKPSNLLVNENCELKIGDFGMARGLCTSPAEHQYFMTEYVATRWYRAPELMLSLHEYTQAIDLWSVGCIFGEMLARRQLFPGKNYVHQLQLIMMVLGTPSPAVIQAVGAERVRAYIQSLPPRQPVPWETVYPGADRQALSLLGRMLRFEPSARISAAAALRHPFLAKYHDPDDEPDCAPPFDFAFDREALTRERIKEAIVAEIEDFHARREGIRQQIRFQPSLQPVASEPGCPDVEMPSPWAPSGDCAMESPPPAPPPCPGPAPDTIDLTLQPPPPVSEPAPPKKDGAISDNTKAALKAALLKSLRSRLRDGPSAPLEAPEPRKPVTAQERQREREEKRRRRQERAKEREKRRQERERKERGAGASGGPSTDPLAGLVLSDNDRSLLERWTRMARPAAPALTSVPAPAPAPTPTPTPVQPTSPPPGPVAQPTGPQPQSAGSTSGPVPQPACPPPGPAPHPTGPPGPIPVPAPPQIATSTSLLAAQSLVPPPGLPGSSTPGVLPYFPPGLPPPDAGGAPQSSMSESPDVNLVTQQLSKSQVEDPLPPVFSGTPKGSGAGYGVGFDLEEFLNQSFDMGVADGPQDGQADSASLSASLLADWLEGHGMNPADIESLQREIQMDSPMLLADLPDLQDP
smiles,measurement,setting,value
CC(=O)OCC1=C(C(=O)O)N2C(=O)[C@@H](N)[C@H]2SC1,survival,[1],9.33 (inactive)
same,parasite load remaining,[2],107% (inactive) and 94.3% (inactive)
same,viability,[2],91.6% and 74.9%
same,nuclear beta-catenin stimulation,[3]; at 10 µM,-0.8% (inactive)
same,nuclear beta-catenin stimulation,"[3]; stimulation, at 2 µM",0.2%
same,insulin secretion stimulation,[4],-2.9% (inactive)
same,viability decrease,[5],27.2% (inactive)
same,tube area decrease,[6],10.2% (inactive)
same,GLP1 secretion stimulation,[7],1.9% (inactive)
same,inhibition of viability,[8],-5.2% (inactive)
same,viability decrease (inhibition),[9],82.6% (active)
same,viability decrease (inhibition),[10],29.3% (inactive)
same,fold change,[11]; stronger effect = lower value,0.918 (inactive)
same,fold change,[11]; [16],1.55
same,cell count,[11]; [17],8570
same,cell count,[11]; [18],9340
same,z-score,[12]; [19],0.366 (inactive)
same,z-score,[12]; [20],-0.158
CC(C)(C)CC(C)(C)c1ccc(O)cc1,nuclear beta-catenin stimulation,[3]; at 10 µM,-1.8% (inactive)
same,nuclear beta-catenin stimulation,"[3]; stimulation, at 2 µM",-0.9%
same,insulin secretion stimulation,[4],4% (inactive)
same,viability decrease,[5],84.6% (active)
same,tube area decrease,[6],66.9% (active)
same,GLP1 secretion stimulation,[7],28.5% (active)
same,inhibition of viability,[8],74.8% (active)
same,viability decrease (inhibition),[9],142% (active)
same,viability decrease (inhibition),[10],104% (active)
same,remaining NAD,[13],10 nM (inactive)
C#C[C@]1(O)CC[C@H]2[C@@H]3CCC4=CC(=O)CCC4=C3C=C[C@@]21CC,parasite load remaining,[2],55.7% (inactive)
same,viability,[2],102%
same,nuclear beta-catenin stimulation,[3]; at 10 µM,-0.6% (inactive)
same,nuclear beta-catenin stimulation,"[3]; stimulation, at 2 µM",0.3%
same,insulin secretion stimulation,[4],0.7% (inactive)
same,viability decrease,[5],14.5% (inactive)
same,tube area decrease,[6],41.9% (active)
same,GLP1 secretion stimulation,[7],2.8% (inactive)
same,inhibition of viability,[8],26.1% (inactive)
same,viability decrease (inhibition),[9],16% (inactive)
same,viability decrease (inhibition),[10],-9.5% (inactive)
same,fold change,[11]; stronger effect = lower value,0.886 (inactive)
same,fold change,[11]; [16],1.01
same,cell count,[11]; [17],9780
same,cell count,[11]; [18],11000
same,z-score,[12]; [19],0.0912 (inactive) and 0.694 (inactive)
same,z-score,[12]; [20],0.385 and 1.43
same,z-score,[14],0.24 (inactive)
[N-]=[N+]=CC(=O)OC[C@H](N)C(=O)O,nuclear beta-catenin stimulation,[3]; at 10 µM,-2.7% (inactive)
same,nuclear beta-catenin stimulation,"[3]; stimulation, at 2 µM",-2.4%
same,insulin secretion stimulation,[4],-0.2% (inactive)
same,viability decrease,[5],50.2% (active)
same,tube area decrease,[6],12.9% (inactive)
same,GLP1 secretion stimulation,[7],-1.4% (inactive)
same,inhibition of viability,[8],77.9% (active)
same,viability decrease (inhibition),[9],104% (active)
same,viability decrease (inhibition),[10],57.8% (active)
same,remaining NAD,[13],10 nM (inactive)
same,luciferase signal,[15],40 AU (inactive)
Cc1cccc(Cc2cnc[nH]2)c1C,nuclear beta-catenin stimulation,[3]; at 10 µM,7.4% (inactive)
same,nuclear beta-catenin stimulation,"[3]; stimulation, at 2 µM",8.1%
same,insulin secretion stimulation,[4],0.4% (inactive)
same,viability decrease,[5],-41.9% (inactive)
same,tube area decrease,[6],15.5% (inactive)
same,GLP1 secretion stimulation,[7],4.1% (inactive)
same,inhibition of viability,[8],4.37% (inactive)
same,viability decrease (inhibition),[9],-5.1% (inactive)
same,viability decrease (inhibition),[10],-9.9% (inactive)
same,fold change,[11]; stronger effect = lower value,0.969 (inactive)
same,fold change,[11]; [16],0.529
same,cell count,[11]; [17],7080
same,cell count,[11]; [18],7310
same,z-score,[12]; [19],0.317 (inactive)
same,z-score,[12]; [20],-0.228
COc1ccc2c(c1OC)CN1CCc3cc4c(cc3C1C2)OCO4 (configuration not stated),survival,[1],0.583 (inactive)
same,parasite load remaining,[2],82.7% (inactive)
same,viability,[2],89.1%
same,nuclear beta-catenin stimulation,[3]; at 10 µM,2.2% (inactive)
same,nuclear beta-catenin stimulation,"[3]; stimulation, at 2 µM",2.8%
same,insulin secretion stimulation,[4],1.5% (inactive)
same,viability decrease,[5],34.2% (inactive)
same,tube area decrease,[6],1.4% (inactive)
same,GLP1 secretion stimulation,[7],-1% (inactive)
same,inhibition of viability,[8],49.3% (inactive)
same,viability decrease (inhibition),[9],-5.2% (inactive)
same,viability decrease (inhibition),[10],21.3% (inactive)
same,fold change,[11]; stronger effect = lower value,0.795 (inactive)
same,fold change,[11]; [16],1.12
same,cell count,[11]; [17],8510
same,cell count,[11]; [18],10700
CCOc1cc(C=O)ccc1O,nuclear beta-catenin stimulation,[3]; at 10 µM,-1.6% (inactive)
same,nuclear beta-catenin stimulation,"[3]; stimulation, at 2 µM",-0.8%
same,insulin secretion stimulation,[4],0.4% (inactive)
same,viability decrease,[5],5.6% (inactive)
same,tube area decrease,[6],0.8% (inactive)
same,GLP1 secretion stimulation,[7],-3.6% (inactive)
same,inhibition of viability,[8],6% (inactive)
same,viability decrease (inhibition),[9],6.9% (inactive)
same,viability decrease (inhibition),[10],-3% (inactive)
same,remaining NAD,[13],10 nM (inactive)
CCN[C@@H](C)Cc1cccc(C(F)(F)F)c1,nuclear beta-catenin stimulation,[3]; at 10 µM,3% (inactive)
same,nuclear beta-catenin stimulation,"[3]; stimulation, at 2 µM",2.2%
same,insulin secretion stimulation,[4],8.8% (inactive)
same,viability decrease,[5],-3.65% (inactive)
same,tube area decrease,[6],29.2% (active)
same,GLP1 secretion stimulation,[7],1.3% (inactive)
same,inhibition of viability,[8],-3.9% (inactive)
same,viability decrease (inhibition),[9],17.9% (inactive)
same,viability decrease (inhibition),[10],-6.6% (inactive)
same,z-score,[12]; [19],-1.11 (inactive)
same,z-score,[12]; [20],0.177
CCC(C(N)=O)N1CCCC1=O (configuration not stated),nuclear beta-catenin stimulation,[3]; at 10 µM,-0.1% (inactive)
same,nuclear beta-catenin stimulation,"[3]; stimulation, at 2 µM",-0.2%
same,insulin secretion stimulation,[4],1.4% (inactive)
same,viability decrease,[5],-0.8% (inactive)
same,tube area decrease,[6],-18.3% (inactive)
same,GLP1 secretion stimulation,[7],0.6% (inactive)
same,inhibition of viability,[8],-4.9% (inactive)
same,viability decrease (inhibition),[9],-0.6% (inactive)
same,viability decrease (inhibition),[10],-1.1% (inactive)
same,fold change,[11]; stronger effect = lower value,0.925 (inactive) and 0.884 (inactive)
same,fold change,[11]; [16],1.53 and 10.7
same,cell count,[11]; [17],9780 and 8770
same,cell count,[11]; [18],10600 and 9920
same,z-score,[12]; [19],2 (active)
same,z-score,[12]; [20],0.478
same,z-score,[14],0.645 (inactive)
COC(C)(C)CCCC(C)C/C=C/C(C)=C/C(=O)OC(C)C (configuration not stated),nuclear beta-catenin stimulation,[3]; at 10 µM,2% (inactive)
same,nuclear beta-catenin stimulation,"[3]; stimulation, at 2 µM",1%
same,insulin secretion stimulation,[4],1.35% (inactive)
same,viability decrease,[5],30.9% (inactive)
same,tube area decrease,[6],2.7% (inactive)
same,GLP1 secretion stimulation,[7],3.9% (inactive)
same,inhibition of viability,[8],42% (inactive)
same,viability decrease (inhibition),[9],9.6% (inactive)
same,viability decrease (inhibition),[10],17.2% (inactive)
same,remaining NAD,[13],10 nM (inactive)
O=C(NC(=O)c1c(F)cccc1F)Nc1ccc(Cl)c(Oc2ncc(C(F)(F)F)cc2Cl)c1,nuclear beta-catenin stimulation,[3]; at 10 µM,1.2% (inactive)
same,nuclear beta-catenin stimulation,"[3]; stimulation, at 2 µM",-0.3%
same,insulin secretion stimulation,[4],0.25% (inactive)
same,GLP1 secretion stimulation,[7],-8.7% (inactive)
O=S(=O)(O)c1cc(O)ccc1O,survival,[1],4.5 (inactive)
same,parasite load remaining,[2],113% (inactive)
same,viability,[2],69.3%
same,nuclear beta-catenin stimulation,[3]; at 10 µM,0.1% (inactive)
same,nuclear beta-catenin stimulation,"[3]; stimulation, at 2 µM",2.5%
same,insulin secretion stimulation,[4],3.2% (inactive)
same,viability decrease,[5],-0.4% (inactive)
same,tube area decrease,[6],3% (inactive)
same,GLP1 secretion stimulation,[7],-3% (inactive)
same,inhibition of viability,[8],2.4% (inactive)
same,viability decrease (inhibition),[9],19.4% (inactive)
same,viability decrease (inhibition),[10],10.6% (inactive)
same,fold change,[11]; stronger effect = lower value,0.958 (inactive) and 1.35 (inactive)
same,fold change,[11]; [16],0.623 and 0.929
same,cell count,[11]; [17],8960 and 8580
same,cell count,[11]; [18],9360 and 6370
same,z-score,[12]; [19],-0.259 (inactive) and 0.566 (inactive)
same,z-score,[12]; [20],-0.197 and 0.515
